Whole data set: some 59,000 sequences, median the read-out near -0.00055, cut for the lowest 2% near -2. This is one part of a sample in which the lowest values are shown more often than they occur.
Experiment: Identification of proteins required for the processing of the EWS-FLI1 nascent transcript;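 note: robust z of luciferase light less the median z of siRNAs with the same seed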
Settings: TC32 Ewing sarcoma NR0B1-luc vs CMV-luc (EWS-FLI1 target promoter against control promoter), 48 h; screened at 20 nM (by protocol)
Outline: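 Readout: OneGlo luminescence, 48 h post-transfection, TC32-NR0B1-luc vs TC32-CMV-luc in parallel. siRNA 20 nM final, RNAiMax lipid, 600 cells/well; z-score-MAD transformed, then seed-adjusted.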

Point of comparison: AAUGUAAGGCCUUAAAUCG against MRPS27, seed-corrected z-score 0.696. Against it:
- AAAGUUCUCGAAAUGCUUC against GLOD4 — lower, -0.0199
- UUACGGUACUUGGUCUCGC against NRAP — lower, -1.11
- UUUUUGGUCACCGGUUGCC against GRK5 — lower, -0.48
- UAGCUUGAUAAUAACCAGC against EMC8 — lower, 0.529
- AUAGUGCUCAUGAACAUGG against OR7G1 — lower, 0.135
- UAGCUGUGAACAGUACCCG against MPL — lower, -2.07
- UGUUGUCAAAACCACUGCC against CTBP1 — lower, -1.98
- UGAUGAACUGGUUAUGAGG against LAPTM5 — higher, 1.26
- UACAUCCUCAUUAUAGGUU against ZNRF2 — lower, -0.243
- UUGUCUAAUGGUAAAGUGC against LDB2 — lower, -0.144
- AAGGGUAUCUGAGUCCUUG against RC3H2 — lower, -0.0262
- UGAGCGAUUGUUAAAUGCC against ZNF781 — lower, -0.576
- UGCUCUCUCAGAAUCUCGC against SPA17 — lower, -0.647
- UUAGCAUUCCUGGAAUCCG against EIF5B — lower, -2.11
- AGAUUGUUAAGCAGCGUGU against C7orf43 — lower, 0.291
- UCUAUGUCGGGAUCGGUGC against LINC00467 — lower, 0.416
- UUCUUAUCAGCAGCUAGUC against CKAP5 — lower, -2.74
- AAGGCAACAGUGUCCCAUG against SMIM22 — lower, -1.28
- UUUGAAAUUUGUCAGGUCU against PQLC2L — lower, -0.634
- UACUAUGUCUUCAAGAUCC against CD99L2 — lower, 0.481
- UGCUUUAACUGGAUACAUC against NPHP1 — lower, -2.27
- UUCUUAGCUCCCACGAUCC against ZNF512 — lower, 0.51
- UUGGUGAAUAAAUAUCAUC against ZBTB25 — lower, 0.411
- AAUCUUCCCAUUCUCGUCC against NAA10 — lower, 0.136
- UACGGUAUGACUUUCGUUG against RPL23 — lower, -2.37
- AUUGUUACUAUUGGACAGG against RFPL4A — lower, 0.248
- UGUUUGACCAUUCCGUAUC against VRK1 — lower, 0.29
- UUUCGUCUCAGCACUGCAC against ANKMY1 — lower, 0.0118
- UUUGUGACCAGCAAUCUGC against PLA2G2F — lower, -0.775
- AAGUUUAGCAAAGACCUGC against VPS39 — lower, -2.66
- UCCGAGAUGAGGUAUUAGG against PPIP5K2 — lower, 0.207
- UUACACUUCAUUUCCAGAG against WNT11 — higher, 1.06
- UUCUUGCCUAGACAGCACC against JAK1 — lower, 0.139
- UUUGGGUAAAUAAUCCUUU against C4orf45 — lower, -1.15
- UUCGGGUUGUUCUUUUUCC against TCHP — lower, 0.00716
- AUAAUAUGAUUCCUAAUCC against FAM188A — lower, 0.685
- UUAGCUGCAACUGGAAGGU against TEX13B — lower, -3.82
- UGAUGUCCAACACCAGUCC against ADCY3 — higher, 1.37
- UUGAACUAAACAUAUCAGC against TAB3 — higher, 1.2
- AGUGGAACAAGAUCUCAGU against NOL6 — higher, 0.803
- UUCAUACUCAGGCAUAUCC against SEC23A — lower, -0.651
- ACAGAUGUCACACUCGAAG against ZNF581 — lower, 0.251
- UUUCAUCUCUCUUAGAUAC against AP3S1 — lower, -0.346
- UGAGAGUUGAGCCUUAUCA against OR8B8 — lower, -2.36
- AGACGAUCAAGCUCUGGUG against CYB5R4 — lower, -0.548
- ACAGGUGCAAACAAAGAGC against TMEM167B — lower, -2.18
- UGAACAUCCAGUUCUUCCC against CHERP — lower, -1.4
- UGGAUUAGCAUGACAGACC against COPB1 — lower, -2.98
- UAUGCUCCUCCCGACAAGU against HMGB1P1 — lower, 0.175
- AAACAGACCACCUCGUAGG against MTUS2-AS1 — higher, 0.795
- UAUCUUCGUACUCAUUUGG against TNFAIP6 — lower, -2.49
- ACUAGAACAAUCUGCAUCC against ZBTB1 — lower, 0.122
- UAUCGGAAAGAUAGCCUGG against PTPN3 — lower, 0.486
- UACACGUACGGGAUAUUUG against HTR3A — lower, -0.067
- UGUUGUAGCACUCCAACGC against PRKDC — lower, -4.34
- UCUUUAUCAAAUCUGAGUG against FANCC — lower, 0.127
- UGUGGGUUAAAAGUCAGCA against CDK4 — lower, -1.59
- UCUACCAACAGCAAGAUAC against PLEKHG4B — lower, -0.565
- UGUAGGUGUAGGCUGUUCG against RFX2 — lower, -4.23
- UUUCUGCUUGUAUCUGCCC against C1QC — lower, -2
- UUCUUUAAGUCAAAGUUUC against FEZF2 — lower, -1.32
- UGCUUUAUUAUUAAUGGAC against PABPC3 — lower, -0.79
- UGGAUUGUAACCUUUCAUC against EIF2B5 — lower, -0.151
- UAUUUAUUAGAAACAUGGG against ZNF415 — lower, -2.45
- AAAUAGUUCUCAGUCAUUC against RBM38 — lower, 0.473
- AGUUGUCCAAUGCAGAUGU against ZDHHC24 — lower, -0.264
- AUAUUUGCAACCUGCAUUC against SPG7 — lower, -0.324
- UCAGUUCUUGCAGUGCACC against FAM212B — lower, -0.229
- UGGGUGUUCAUGACCUGCC against LMF1 — lower, -2.6
- UGCCCAUCCACAUUGUCCU against REXO1 — lower, -0.116
- UACGAAUCAAACCAAGAUC against RASGRP3 — lower, -0.4
- UAUUGAUCUGCCGAGGAGC against CYFIP1 — lower, -0.5
- UUCGUGACUGUCAUCAUCC against CARD11 — lower, 0.437
- UGAACAUACAUCUUGAAUC against SRP19 — higher, 0.739
- UCGGUGUAAGGUGUCCAUG against POU2AF1 — lower, -0.0736
- UUCUUUCCAAACGCAAGAU against RPRML — lower, -2.78
- AACUUGGUAGCGGCUUUGG against CDHR1 — lower, -0.12
- UAUAUUGCUCGGUCAAGUC against RBM4 — lower, -0.89
- AAACACGUAGGGCACAUUC against SNU13 — lower, -5.96
- AAUGGAAAUAUUCUCGACC against CNRIP1 — lower, -0.303
- UCACAGAGCAGAUGGGUUC against PTPN7 — lower, -0.424
- UUAAGUCUAGGGCAAAUUC against OGFOD1 — lower, 0.0394
- UUACCUGCAGAAACCUUCU against MUC1 — lower, -2.32
- AAUCUUCUUGUCCUGACUC against PHPT1 — lower, -0.987
- AAAUAGGCAAGGAAUCUUG against LARP1BP1 — lower, -1.48
- AAUGUUGUCAUAGCCGAUG against PSTPIP2 — lower, -0.92
- UACGUGUUGAUUUGUCAGC against ANKZF1 — lower, 0.382
- UCCAUUUCAGGAGCUACGC against OTULIN — lower, -2.32
- UGCUAAAAUAGUCGCAUCC against LOC727919 — lower, -0.265
- AUACCUGCAGUGAACAUUU against ECH1 — lower, -3.28
- UACUGACUCCUUGUAUGCC against CSTF2T — lower, 0.0375
- UGUCAAACUGGUGCUGUUG against NAGLU — lower, -0.208
- UUCUUUCACGCUUAGUUUC against LOC729978 — higher, 0.995
- AAAAUUUCAUCCAUCAAUC against NUS1 — lower, 0.0341
- UCUUCGUCCACAUUGGUUC against EPG5 — lower, -11.6
- UUCUAUACCCAGUACAUGG against ZNF112 — higher, 1.1
- UGUUAUAGAAUGACGCACC against DNAH11 — lower, -0.639
- AAAGCGAAGAGGUCUAGGC against PASK — lower, 0.632
- UCCAGGUCUAGAACUUGCG against DACH1 — lower, -0.158
- AAGUCGAUCCAUAACAAUC against AK9 — lower, 0.17
- AACCAUACUACAGUCAAUC against TIMM17A — lower, 0.0529
- UCAUCUAAAAUCUCGGUAG against POLE — lower, -2.51
- UCAUAUACAGCAAACGGGC against RHOJ — lower, -0.695
- ACUGUUGUCACUGCGGUGG against GPR20 — lower, -0.419
- UAAUUUCAGAGUAUGUCCG against PCDHAC2 — lower, -0.214
- UGGGUAGUUAGACUUGAUC against ZNF160 — lower, -2.52
- UACCUAUUUAGCAUAUUGG against GRIN2B — higher, 1.13
- UUGGAUCCAGUUGAUAACG against EPCAM — higher, 0.867
- UGAGUUACAGGGACCGAAG against LINC00944 — lower, -0.148
- AGCUUGAGAAUUUACUUGG against HIST1H2BL — lower, -2.21
- UUAUCUCCAGCUAUGCUGU against LOC440292 — higher, 1.49
- UCCUCAUGUAUUUUGGUCC against ELOVL5 — lower, -0.118
- UCACUUAGCAUGGGUAUUG against TMOD4 — lower, -0.648
- UUCUCUUCCAUCUCCGCCC against TNRC18 — lower, -0.725
- AAACUGGUAAUAUGAAUUC against IQSEC2 — higher, 1.31
- UUUGGUCCAAAUUCACUCC against C2orf76 — lower, -2.66
- GGCUGGUCGUGAUCUUUCC against SPDYE2 — higher, 0.846
- UUCGAUAUACCAGAACCGC against LPGAT1 — lower, -1.1
- UGUAGUAAUGUGAUUUUCC against CTBP2 — higher, 1.22
- UUCCUCGUAGGUCCACUCG against ARID3C — lower, -0.393
- UUUCCUGCACCCAUAAGUC against C11orf58 — lower, -0.0639
- GAACGACUCAGAUCCCGGA against HCRT — lower, -12.7
- UUACAGGUAGCGGCAAGCA against SP8 — higher, 0.823
- UACCUGAAAACCUAGUUUC against TBPL1 — lower, -0.106
- UAUAGUAAAGCCCAGACGG against CNTNAP3 — lower, -2.74
- AUAUGUUUACUACCGGUGC against CYP4Z1 — lower, -0.0519
- UUCGCUUAACAUGCUCUCC against SKIL — lower, -1.15
- AAUUCCAGAAUUACAGGCU against PRAC1 — lower, -0.113
- UAAGAUGAGAGAGUGUCCA against TAS2R1 — higher, 0.755
- UACUGGUCUAGGAGGUAUG against ERRFI1 — lower, -0.314
- AGACUGAGCAGUAGGACUC against SLC35E4 — lower, -2.41
- AUAUGGUCAAAUGAGUUAG against KIF3B — higher, 1.67
